Ub-GFP proteasome: ubiquitin-GFP accumulation via proteasome inhibition | Ubiquitin-GFP reporter cells, proteasome inhibition, GFP fluorescence; response scale: untreated = 0%, 10 µM MG-132 = 100% | Potency, µM (top dose mostly 45.9 µM), most hits filed as activators | 67,000 tested, under 10 active; active = well fitted activation curve with a large enough effect, not every such curve was filed as active; inconclusive = small, poorly fitted or top-dose-only effect, or another doubt; inactive = no such curve, though single readings can be large or run the other way
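Proteasome blockade was scored as a rise in GFP-expressing U2OS cells carrying a ubiquitin(G76V)-GFP construct, imaged after 4 hr compound treatment at 37 °C across a 46 uM–2.9 nM series.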
USP2a inhib: inhibitors of human ubiquitin-specific protease USP2a. O75604. USP2a enzymatic assay, qHTS inhibition. Potency, µM (series often up to 38.3 µM), usual class: inhibitors. 0.1% of 60,000 active. AID 927; note: nearly all actives have a fitted effect of over 60% in size
Target sequence (O75604 whole entry, looked up): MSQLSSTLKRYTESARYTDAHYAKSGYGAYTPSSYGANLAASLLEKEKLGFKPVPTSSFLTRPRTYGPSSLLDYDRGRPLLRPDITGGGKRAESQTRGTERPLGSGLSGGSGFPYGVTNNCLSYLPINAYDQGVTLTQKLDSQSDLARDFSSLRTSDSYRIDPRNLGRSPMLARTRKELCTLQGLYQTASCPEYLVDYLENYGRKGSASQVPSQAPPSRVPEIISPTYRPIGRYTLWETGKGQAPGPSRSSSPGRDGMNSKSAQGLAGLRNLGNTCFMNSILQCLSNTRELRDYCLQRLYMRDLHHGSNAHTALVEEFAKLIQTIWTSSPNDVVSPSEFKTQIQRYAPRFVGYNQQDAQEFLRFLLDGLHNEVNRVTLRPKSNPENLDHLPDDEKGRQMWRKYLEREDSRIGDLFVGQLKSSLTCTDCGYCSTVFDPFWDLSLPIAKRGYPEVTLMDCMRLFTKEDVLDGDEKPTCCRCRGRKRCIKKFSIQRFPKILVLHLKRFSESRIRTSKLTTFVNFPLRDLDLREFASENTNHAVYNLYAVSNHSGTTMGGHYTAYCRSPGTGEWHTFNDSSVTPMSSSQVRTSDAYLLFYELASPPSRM
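Inhibition is measured in a cell-free coupled assay with 20 nM USP2 core, 20 nM Ub-PLA2 and 20 uM NBD C6-HPC, 2.5 h incubation. Activity normalized to NEM control.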
HBB splicing: alters splicing of the hemoglobin beta chain | HBB splicing reporter cell assay, activation; EGFP reporter with mutant IVS2-654 intron; response scale: normalised to 500 nM splice-correcting PNA | Potency, µM (series often up to 46.1 µM), usual class: activators | 0.06% of 65,000 active | AID 925
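HeLa cells stably expressing EGFP interrupted by mutant beta-globin intron 2 (IVS2-654), 500/well in 2% FCS. Treated with compound for 2 days at 37C. Splicing correction scored as total well GFP intensity (488 nm excitation, 500-520 nm emission); 500 nM antisense PNA served as control.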
IkB signaling: inhibitors of IkB signaling in ABC-DLBCL cells | Potency, µM (top dose mostly 57.1 µM) | ABC-DLBCL IkBa-CBG/CBR dual luciferase ratio, 4 h; response scale: scaled: untreated 0%, proteasome inhibitor 100% | AID 445 | 0.04% of 110,000 active; active = well fitted curve in the direction sought with a large enough effect in the signal ratio, not every such curve was filed as active; inconclusive = small, poorly fitted or top-dose-only effect, or a change in a side signal; the % refers to the signal ratio;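 note: the direction sought is a rising ratio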
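In this assay, an IκBα–CBG68 fusion accumulates when IKK-driven degradation is blocked; native CBR normalizes for cell number. OCI-Ly3 cells were treated 4 h with compound and doxycycline, then green and red light read after Chroma-Glo addition.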
GFP derepression: epigenetic GFP locus derepression in mouse cells; Potency, µM (series often up to 46.1 µM); 0.09% of 68,000 active; mouse C127i GFP locus derepression, cytometry, 30 h; AID 597
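Murine C127i mammary cells carrying a silenced, stably integrated CMV-driven GFP reporter were treated with compound for 30 hours at 37 C. After PBS washes, GFP-positive cells were counted by laser-scanning microplate cytometry.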
Hits are given with their value; – = inactive; ? = inconclusive; · = no result given; ! = not confirmed by another sample; [ ] = dose if it differs, or a comment. Compounds with a hit are over-represented: about 0.16% of the library has one in this group of screens. Unless noted, calls come from the whole dose curve; as a rule, active = well fitted curve in the direction sought with a large enough effect; inconclusive = small, poorly fitted or top-dose-only effect, or another doubt; inactive = no such curve, though single readings can be large; an effect the other way counts as inactive or inconclusive.

SMILES	Ub-GFP proteasome	USP2a inhib	HBB splicing	IkB signaling	GFP derepression
CC(C)=CCC/C(C)=C/COc1c2ccoc2cc2oc(=O)ccc12	–	·	·	–[11.4 µM]	–[9.22 µM]
CN(C)S(=O)(=O)c1ccc2c(c1)/C(=C/c1cc3c([nH]1)CCCC3)C(=O)N2	–	–	4µM	–	16µM
CCOc1ccc(NC(=O)c2sc3nc4c(cc3c2N)CCCCCC4)cc1	·	·	·	–	·
CN1CCN(Cc2cc(COCc3ccccc3)c3cccnc3c2O)CC1	–	–	–	–	6.3µM
N#C/C(=C/c1ccc(N2CCCCCC2)o1)c1ccc(F)cc1	–	–	?	?	3.2µM
O=C(Oc1cccc2c(O)cccc12)c1ccccc1	–	13µM	·	–	–
N#Cc1c(-c2ccco2)c2c([nH]c1=S)CCCC2	–	13µM	–	–	–
C/C1=C2N=C(/C=C3N=C(/C(C)=C4\[N-]C(C)(C5N=C1C(C)(CCC(=O)NCC(C)OP(=O)([O-])O[C@H]1C(O)C(n6cnc7cc(C)c(C)cc76)O[C@@H]1CO)C5CC(N)=O)C(C)(CC(N)=O)C4CCC(N)=O)C(C)(CC(N)=O)C\3CCC(N)=O)C(C)(C)C/2CCC(N)=O.[CH2-]C1OC(n2cnc3c(N)ncnc32)C(O)C1O.[Co] (some centres undefined)	·	3.2µM	·	·	·
COC(=O)c1ccccc1	·	·	–	–	·
CN1CCN(c2ncc3nc(-c4ccc(Cl)cc4)c(=O)n(C4CC4)c3n2)CC1	–	–	–	–[11.4 µM]	–[9.22 µM]
CCCCCCCCCCCC(CC1OC(=O)C1CCCCCC)OC(=O)C(CC(C)C)NC=O (centres undefined)	·	10µM	·	·	·
C#C[C@@]1(O)CC[C@H]2[C@H]3CCC4=Cc5oncc5C[C@]4(C)[C@@H]3CC[C@@]21C	–	·	–	–	–
O=C1c2ccc(O)c(O)c2C(=O)c2c(O)ccc(O)c21	·	4µM	·	·	·
S=C([S-])NCCNC(=S)[S-].[Zn+2]	·	·	–	–	·
Oc1c(CN2CCc3ccccc3C2)cc(Cl)c2cccnc12	–	·	–	?	·
C=CCn1c(NC(=O)c2ccccc2Cl)c(C#N)c2nc3ccccc3nc21	–	–	?	?	–
Nc1ncnc2c1nc(Sc1ccc(Cl)cc1)n2[C@@H]1O[C@H]2COP(=O)(O)O[C@@H]2[C@H]1O	–	–	–	–	–
NS(=O)(=O)c1ccc(N=Nc2nc3[nH]cnc(=S)c3[nH]2)cc1	–[9.17 µM]	·	4µM	–[11.4 µM]	–[9.22 µM]
O=c1cc(O)cc(/C=C\c2ccc(O)c(O)c2)o1	–	–	–	–	–
NS(=O)(=O)c1ccc(N=Nc2nc3[nH]c(=O)[nH]c(=O)c3[nH]2)cc1	–[9.17 µM]	·	–[9.22 µM]	–[11.4 µM]	–[9.22 µM]
O=C(/C=C/c1ccc(O)c(O)c1)OC1C[C@](O)(C(=O)O)C[C@@H](O)[C@H]1O (some centres undefined)	·	·	–	–	·
Oc1c(CN2CCCCC2)cc(Br)c2cccnc12	–	–	–	?	3.2µM
O=C1C=CC2=C3c4cc(O)c(O)cc4C[C@@]3(O)COC2=C1O	–	·	·	–[11.4 µM]	–[9.22 µM]
CCN(CC)c1ccc2cc(-c3nnc(-c4ccncc4)o3)c(=O)oc2c1	·	·	·	·	2µM
Nc1ncnc2c1nc(Br)n2[C@@H]1O[C@H]2COP(=O)(O)O[C@@H]2[C@H]1O	–	–	–	?	–
SMILES	Ub-GFP proteasome	USP2a inhib	HBB splicing	IkB signaling	GFP derepression
Nc1ncnc2nc[nH]c12.Nc1ncnc2nc[nH]c12.[Cl][Pt]([Cl])([Cl])[Cl]	–[9.17 µM]	·	–[9.22 µM]	–[11.4 µM]	–[9.22 µM]
COc1ccc(CNC(=O)C(C#N)c2nc3ccccc3nc2N2CCCC2)cc1 (centres undefined)	?	–	13µM	–	?
O=c1c(O)c(-c2ccc(O)c(O)c2)oc2ccccc12	–	·	·	–[11.4 µM]	–[9.22 µM]
S=C(S)N1CCCC1	–	–	–	?	0.63µM
COc1ccc(OC)c2c(=S)c3ccccc3[nH]c12	–	·	·	?	–
CC(=O)[C@]1(O)CC[C@@H]2[C@H]3C[C@@H](C)C4=CC(=O)CC[C@@]4(C)[C@H]3[C@@H](O)C[C@]21C	–[9.17 µM]	·	–[9.22 µM]	?	–[9.22 µM]
COc1ccccc1OC1=NS(=O)(=O)c2ccccc21	–	–	·	–	–
C=CCn1c(NC(=O)c2ccccc2)c(C#N)c2nc3ccccc3nc21	–	–	25µM	?	–
COc1cc(/C=C(/C#N)c2ccc(F)cc2)ccc1OCc1ccc(C(=O)O)o1	–	–	–	–	–
Cc1cccc(N2CCN(C(=O)c3cc4ccc5cccnc5c4[nH]3)CC2C)c1 (centres undefined)	·	·	·	–	·
CCN(CC)c1cccc(OC2=NS(=O)(=O)c3ccccc32)c1	–	–	–	–	3.2µM
N#Cc1c(C(F)(F)F)cc(-c2ccco2)nc1SCc1ccccn1	–	–	16µM	–	?
O=c1cc(-c2cccc(O)c2O)oc2ccccc12	–	·	·	–[11.4 µM]	–[9.22 µM]
C[C@H](O)[C@H](O)[C@@H]1CNc2nc(N)[nH]c(=O)c2N1	–	–	–	–	–
CN1CCN(c2ncc3nc(-c4ccc(F)cc4)c(=O)n(C4CC4)c3n2)CC1	–	10µM	–	–[11.4 µM]	–[9.22 µM]
O=C(OCC1OC(OC(=O)c2cc(O)c(O)c(OC(=O)c3cc(O)c(O)c(O)c3)c2)[C@@H](OC(=O)c2cc(O)c(O)c(OC(=O)c3cc(O)c(O)c(O)c3)c2)C(OC(=O)c2cc(O)c(O)c(OC(=O)c3cc(O)c(O)c(O)c3)c2)C1OC(=O)c1cc(O)c(O)c(OC(=O)c2cc(O)c(O)c(O)c2)c1)c1cc(O)c(O)c(OC(=O)c2cc(O)c(O)c(O)c2)c1 (some centres undefined)	·	1µM	·	·	·
CC1=C(/C=C/C(C)=C/C=C/C(C)=C/C(=O)O)C(C)(C)CCC1	·	·	·	·	10µM
C=CC(C)(C)c1[nH]c2ccccc2c1C1=C(O)C(=O)C(c2c[nH]c3c(CC=C(C)C)cccc23)=C(O)C1=O	–	·	·	?	–
O=C(CCc1ccc(O)cc1)c1c(O)cc(O)cc1O[C@@H]1O[C@@H](CO)[C@@H](O)[C@@H](O)[C@H]1O	–	·	·	–[11.4 µM]	–[9.22 µM]
N#Cc1c(C(F)(F)F)cc(-c2ccco2)nc1SCc1ccncc1	–	·	–	–	–
Cc1c(C)c2c(c(C)c1O)CC[C@@](C)(CCC[C@@H](C)CCC[C@@H](C)CCCC(C)C)O2	–	7.9µM	–	–	–
C=C1C[C@@]23C[C@]1(O)CC[C@@H]2[C@]12C=C[C@@H](O)[C@@](C)(C(=O)O1)[C@@H]2[C@@H]3C(=O)O	–	·	·	–[11.4 µM]	–[9.22 µM]
Cc1cccc(NC(=O)c2sc3nc4c(cc3c2N)CCCCCC4)c1C	·	·	·	2.5µM	·
CCN(CC)CCC[C@H](C)Nc1c2ccc(Cl)cc2nc2ccc(OC)cc12	–	–	13µM	?	13µM!
O=C1C(Cl)=C(Nc2ccc(S(=O)(=O)Nc3ccccn3)cc2)C(=O)c2ccccc21	–[9.17 µM]	·	–[9.22 µM]	6.3µM	–[9.22 µM]
CCN(CCO)CCCC(C)Nc1ccnc2cc(Cl)ccc12 (centres undefined)	·	–	·	·	·
